CASP6 VEID inh: blocks human caspase-6 cleavage activity. P55212. purified caspase-6, Z-VEID-R110 cleavage fluorescence. inhibition, % at 12.5 µM. 350,000 tested, 0.53% active. AID 686996;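 active = mean inhibition across replicates at least about 35%, with every replicate also reaching that limit, limit read from the data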
ERAP1 inh: blocks human ERAP1 aminopeptidase activity; Q9NZ08; recombinant ERAP1, Leu-AMC fluorescence, 60 min; inhibition, % at 10.7 µM; 340,000 tested, 0.15% active; AID 652197;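 active = mean replicate inhibition of at least 30%, or all replicates individually reaching that 30% level; inactive = mean below 30% and not every replicate reaching it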
SIRT5 inh: inhibitors of human sirtuin-5 desuccinylase. 330,000 tested, 1.1% active. inhibition, % at 15 µM. Purified SirT5, succinyl-peptide AMC, trypsin-coupled fluorescence. Q9NXA8; in the data active = inhibition above about 15%
Target sequence (Q9NXA8 whole entry, looked up): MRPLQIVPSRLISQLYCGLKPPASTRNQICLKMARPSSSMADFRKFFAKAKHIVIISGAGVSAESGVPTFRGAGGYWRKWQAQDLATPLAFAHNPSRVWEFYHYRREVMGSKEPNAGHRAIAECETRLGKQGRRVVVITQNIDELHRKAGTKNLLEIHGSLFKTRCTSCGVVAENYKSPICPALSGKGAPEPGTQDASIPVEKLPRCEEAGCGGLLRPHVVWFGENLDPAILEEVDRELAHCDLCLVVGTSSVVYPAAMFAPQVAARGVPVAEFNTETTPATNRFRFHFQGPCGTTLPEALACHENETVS
FGF22 binding: shifts melting point of recombinant human FGF22; recombinant FGF22 thermal shift, SYPRO orange fluorescence; percent of sucrose octasulfate shift, DMSO zero; activity (Tm shift, normalised), % at 9.99 µM; 340,000 tested, 1.5% active;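 active = mean Tm shift, scaled 0 neutral to 100 positive control, at about 1.3% or above, every replicate too, limit read from the data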
Numbers stand for hits. In the library only some 3.1% were active in any assay of this set; here they are far more common.

For O=C(C[C@H]1CC[C@H](NC(=O)CC2CC2)[C@H](CO)O1)NCc1ccc(Cl)cc1 the results were CASP6 VEID inh inactive, ERAP1 inh inactive, SIRT5 inh inactive and FGF22 binding inactive.
`COc1cccc(-c2cnc3c(c2)C(=O)N([C@@H](C)CO)C[C@H](C)[C@H](CN(C)C(=O)CN(C)C)O3)c1` gave CASP6 VEID inh inactive, ERAP1 inh inactive, SIRT5 inh inactive and FGF22 binding inactive.
Screening c1ccc(Cn2c(NCc3ccccn3)nc3ccccc32)cc1 returned CASP6 VEID inh inactive, ERAP1 inh inactive, SIRT5 inh inactive and FGF22 binding 43.5.
For COc1ccc2c3c([nH]c2c1)[C@H](CO)N(C(=O)CN1CCOCC1)CC31CCN(C)CC1 the results were CASP6 VEID inh inactive, ERAP1 inh inactive, SIRT5 inh inactive and FGF22 binding inactive.
O=C(CN1C(=O)C2(OCCO2)c2cc(Br)ccc21)NO was read as CASP6 VEID inh inactive, ERAP1 inh 34, SIRT5 inh inactive and FGF22 binding inactive.
`O=C1Nc2ccc(C(=O)O)c(O)c2C1=O` gave CASP6 VEID inh 39.5, ERAP1 inh inactive, SIRT5 inh inactive and FGF22 binding inactive.
`COc1ccc(S(=O)(=O)N(C)C[C@@H]2Oc3ccc(NC(=O)C4CC4)cc3CC(=O)N([C@H](C)CO)C[C@H]2C)cc1` gave CASP6 VEID inh inactive, ERAP1 inh inactive, SIRT5 inh inactive and FGF22 binding inactive.
Screening CCOc1ccc(S(=O)(=O)N=C(c2ccccc2)N2CCOCC2)cc1 returned CASP6 VEID inh inactive, ERAP1 inh inactive, SIRT5 inh inactive and FGF22 binding inactive.
For Cc1ccc(Cn2c(O)c(N=NC(=S)Nc3ccccc3F)c3ccccc32)cc1 the results were ERAP1 inh inactive and SIRT5 inh 18.
O=C(c1ccc(C(F)(F)F)cc1)C1CCCN(Cc2cccn2-c2ncccn2)C1 (stereo not given) was read as CASP6 VEID inh inactive, ERAP1 inh inactive, SIRT5 inh inactive and FGF22 binding 43.1.
CC(OC(=O)c1cc(O)c2ccccc2c1O)C(=O)Nc1ccc(C(N)=O)cc1 (stereo not given) was read as CASP6 VEID inh 82.5, ERAP1 inh inactive, SIRT5 inh inactive and FGF22 binding inactive.
`Cc1cc([N+](=O)[O-])nn1CCC(=O)Nc1nccs1` gave CASP6 VEID inh inactive, ERAP1 inh inactive, SIRT5 inh inactive and FGF22 binding 43.
Screening Cc1ccc(S(=O)(=O)N2C[C@@H]3N[C@H](C2)[C@@H]3c2ccc(-c3cccc(C)c3)cc2)cc1 returned FGF22 binding inactive.
For COc1ccc(CNc2oc(-c3cccc4ccccc34)nc2P(=O)(OC)OC)cc1 the results were CASP6 VEID inh inactive, ERAP1 inh inactive, SIRT5 inh inactive and FGF22 binding inactive.
`O=C(O)c1ccccc1NCc1ccco1` gave CASP6 VEID inh inactive, ERAP1 inh inactive, SIRT5 inh inactive and FGF22 binding inactive.
`O=C(O)CN1C(=O)/C(=C\c2cc(Br)ccc2OCc2ccccc2Cl)SC1=S` gave CASP6 VEID inh 76, ERAP1 inh inactive, SIRT5 inh inactive and FGF22 binding inactive.
`CN(C)CC(=O)Nc1ccc2c(c1)[C@H]1C[C@H](CC(=O)NCc3cccc(F)c3)O[C@H](CO)[C@H]1O2` gave CASP6 VEID inh inactive, ERAP1 inh inactive, SIRT5 inh inactive and FGF22 binding inactive.
`O=S(=O)(Nc1ccc(O)c2ccccc12)c1cccs1` gave CASP6 VEID inh 53.1, ERAP1 inh inactive, SIRT5 inh inactive and FGF22 binding inactive.
`CC(C)c1ccc(OC(=O)c2ccc3c(=O)n4c(nc3c2)CCC4)cc1` gave CASP6 VEID inh inactive, ERAP1 inh 78, SIRT5 inh inactive and FGF22 binding inactive.
Screening Cn1nc(C(=O)N2CCOCC2)c([N+](=O)[O-])c1C(=O)N1CCOCC1 returned CASP6 VEID inh inactive, ERAP1 inh inactive, SIRT5 inh inactive and FGF22 binding 44.1.
`c1coc(-c2nnc(-c3ccco3)nn2)c1` gave CASP6 VEID inh 89, ERAP1 inh inactive, SIRT5 inh 18 and FGF22 binding inactive.
CCCN(C)C[C@H]1OCCCC[C@@H](C)Oc2ccc(N(C)C)cc2C(=O)N([C@H](C)CO)C[C@H]1C was read as CASP6 VEID inh inactive, ERAP1 inh inactive and SIRT5 inh inactive.
